Test in all cases: PBM; 200 nM protein, PBS
Common to all, as to conditions: dsDNA, one strand shown

Experiment [1] has as its target T1, VENTX (Homo sapiens, UniProt O95231 78-163, R121Q).
T1 sequence: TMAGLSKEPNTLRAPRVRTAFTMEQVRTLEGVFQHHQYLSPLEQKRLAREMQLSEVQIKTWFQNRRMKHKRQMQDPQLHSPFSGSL

The target of experiment [2] is T2, VENTX (Homo sapiens, UniProt O95231 78-163).
T2 sequence: T1 sequence with Q44R

For experiment [3], the target named is T3, VENTX (Homo sapiens, UniProt O95231 78-163, Y115F).
T3 sequence: T1 sequence with Y38F, Q44R

Experiment [4] concerns the target ALX1 (Homo sapiens, UniProt Q15699 118-204, L144V).
Experiment [5] has as its target ALX1 (Homo sapiens, UniProt Q15699 118-204, L144R).
Experiment [6] deals with ALX1 (Homo sapiens, UniProt Q15699 118-204).
Experiment [7] has as its target HOXA2 (Homo sapiens, UniProt O43364 129-215, R185T).
The target in experiment [8] is HOXA2 (Homo sapiens, UniProt O43364 129-215, R185K).
The target in experiment [9] is HOXA2 (Homo sapiens, UniProt O43364 129-215, Y150S).
Experiment [10] has as its target HOXA2 (Homo sapiens, UniProt O43364 129-215).
Experiment [11] addresses ALX3 (Homo sapiens, UniProt O95076 139-225, N203Q).
For experiment [12], the target named is T4, NKX2-6 (Homo sapiens, UniProt A6NCS4 118-204).
T4 sequence: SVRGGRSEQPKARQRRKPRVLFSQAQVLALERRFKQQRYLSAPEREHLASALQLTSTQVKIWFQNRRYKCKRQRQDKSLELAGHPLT

Experiment [13] has as its target ALX3 (Homo sapiens, UniProt O95076 139-225).
Experiment [14] addresses ALX3 (Homo sapiens, UniProt O95076 139-225, L168Q).
Experiment [15] deals with T5, NKX2-6 (Homo sapiens, UniProt A6NCS4 118-204, F151L).
T5 sequence: T4 sequence with F34L

For experiment [16], the target named is ALX3 (Homo sapiens, UniProt O95076 139-225, L168V).
The target in experiment [17] is ALX3 (Homo sapiens, UniProt O95076 139-225, N203S).
Experiment [18] concerns the target HOXB6 (Homo sapiens, UniProt P17509 132-218, K202E).
The target of experiment [19] is VAX1 (Homo sapiens, UniProt Q5SQQ9 86-172).
The target in experiment [20] is VAX1 (Homo sapiens, UniProt Q5SQQ9 86-172, T142I).
For experiment [21], the target named is VAX1 (Homo sapiens, UniProt Q5SQQ9 86-172, K157R).
Experiment [22] deals with HOXB6 (Homo sapiens, UniProt P17509 132-218).
In experiment [23] the target is MSX2 (Homo sapiens, UniProt P35548 130-214, R199I).
In experiment [24] the target is MSX2 (Homo sapiens, UniProt P35548 130-214).
Experiment [25] has as its target MSX2 (Homo sapiens, UniProt P35548 130-214, F161Y).

Where a chain is given by its changes, count along the chain named.

Chain of HOXA2 (Homo sapiens, UniProt O43364 129-215, Y150S) (O43364 129-215 Y150S): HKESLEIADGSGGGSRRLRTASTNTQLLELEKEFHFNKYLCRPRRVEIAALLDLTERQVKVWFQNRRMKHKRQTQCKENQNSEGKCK
Chain of HOXA2 (Homo sapiens, UniProt O43364 129-215, R185T) (O43364 129-215 R185T): as the sequence (O43364 129-215 Y150S) above, with S22Y, R57T counted along it
Chain of HOXA2 (Homo sapiens, UniProt O43364 129-215) (O43364 129-215): as the sequence (O43364 129-215 Y150S) above, with S22Y counted along it
Chain of HOXA2 (Homo sapiens, UniProt O43364 129-215, R185K) (O43364 129-215 R185K): as the sequence (O43364 129-215 Y150S) above, with S22Y, R57K counted along it
Chain of ALX3 (Homo sapiens, UniProt O95076 139-225, L168V) (O95076 139-225 L168V): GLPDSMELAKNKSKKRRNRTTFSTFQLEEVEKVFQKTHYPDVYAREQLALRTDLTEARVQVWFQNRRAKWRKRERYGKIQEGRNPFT
Chain of ALX3 (Homo sapiens, UniProt O95076 139-225, L168Q) (O95076 139-225 L168Q): as the sequence (O95076 139-225 L168V) above, with V30Q counted along it
Chain of ALX3 (Homo sapiens, UniProt O95076 139-225) (O95076 139-225): as the sequence (O95076 139-225 L168V) above, with V30L counted along it
Chain of ALX3 (Homo sapiens, UniProt O95076 139-225, N203S) (O95076 139-225 N203S): as the sequence (O95076 139-225 L168V) above, with V30L, N65S counted along it
Chain of ALX3 (Homo sapiens, UniProt O95076 139-225, N203Q) (O95076 139-225 N203Q): as the sequence (O95076 139-225 L168V) above, with V30L, N65Q counted along it
Chain of ALX1 (Homo sapiens, UniProt Q15699 118-204, L144R) (Q15699 118-204 L144R): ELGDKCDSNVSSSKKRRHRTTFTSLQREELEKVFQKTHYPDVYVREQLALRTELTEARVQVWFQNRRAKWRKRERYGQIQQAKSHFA
Chain of MSX2 (Homo sapiens, UniProt P35548 130-214, F161Y) (P35548 130-214 F161Y): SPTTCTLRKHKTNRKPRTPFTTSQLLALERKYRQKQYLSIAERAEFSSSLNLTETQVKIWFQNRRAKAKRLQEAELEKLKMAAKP
Chain of MSX2 (Homo sapiens, UniProt P35548 130-214, R199I) (P35548 130-214 R199I): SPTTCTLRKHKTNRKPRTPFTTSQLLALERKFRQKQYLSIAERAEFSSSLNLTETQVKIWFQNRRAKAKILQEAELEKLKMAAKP
Chain of ALX1 (Homo sapiens, UniProt Q15699 118-204) (Q15699 118-204): as the sequence (Q15699 118-204 L144R) above, with R27L counted along it
Chain of MSX2 (Homo sapiens, UniProt P35548 130-214) (P35548 130-214): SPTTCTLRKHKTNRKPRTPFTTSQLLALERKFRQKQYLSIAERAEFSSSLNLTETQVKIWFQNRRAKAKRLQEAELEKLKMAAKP
Chain of HOXB6 (Homo sapiens, UniProt P17509 132-218) (P17509 132-218): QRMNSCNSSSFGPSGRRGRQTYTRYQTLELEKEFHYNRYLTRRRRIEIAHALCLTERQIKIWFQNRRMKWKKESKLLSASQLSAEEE
Chain of VAX1 (Homo sapiens, UniProt Q5SQQ9 86-172, K157R) (Q5SQQ9 86-172 K157R): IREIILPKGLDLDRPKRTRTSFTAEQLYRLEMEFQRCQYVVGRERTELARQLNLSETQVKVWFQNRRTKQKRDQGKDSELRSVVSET
Chain of VAX1 (Homo sapiens, UniProt Q5SQQ9 86-172, T142I) (Q5SQQ9 86-172 T142I): as the sequence (Q5SQQ9 86-172 K157R) above, with T57I, R72K counted along it
Chain of ALX1 (Homo sapiens, UniProt Q15699 118-204, L144V) (Q15699 118-204 L144V): as the sequence (Q15699 118-204 L144R) above, with R27V counted along it
Chain of VAX1 (Homo sapiens, UniProt Q5SQQ9 86-172) (Q5SQQ9 86-172): as the sequence (Q5SQQ9 86-172 K157R) above, with R72K counted along it
Chain of HOXB6 (Homo sapiens, UniProt P17509 132-218, K202E) (P17509 132-218 K202E): as the sequence (P17509 132-218) above, with K71E counted along it

With GCCCCGGC, the binding signal in experiment [1] is 8.07 upbm affinity estimate (log intensity, higher = more binding, comparable within an allelic series); in [2], 7.98 upbm affinity estimate (log intensity, higher = more binding, comparable within an allelic series); in [3] it was 7.96 upbm affinity estimate (log intensity, higher = more binding, comparable within an allelic series); in [4], 6.69 upbm affinity estimate (log intensity, higher = more binding, comparable within an allelic series); in [5] it was 6.67 upbm affinity estimate (log intensity, higher = more binding, comparable within an allelic series); in experiment [6], 6.32 upbm affinity estimate (log intensity, higher = more binding, comparable within an allelic series).
For GCTTATTA, the binding signal in experiment [1] was 10.2 upbm affinity estimate (log intensity, higher = more binding, comparable within an allelic series); in experiment [2], 10.8 upbm affinity estimate (log intensity, higher = more binding, comparable within an allelic series); in [3], 10.3 upbm affinity estimate (log intensity, higher = more binding, comparable within an allelic series); in experiment [7] it was 10.9 upbm affinity estimate (log intensity, higher = more binding, comparable within an allelic series); in experiment [8], 12.2 upbm affinity estimate (log intensity, higher = more binding, comparable within an allelic series); in experiment [9] it was 10.7 upbm affinity estimate (log intensity, higher = more binding, comparable within an allelic series). Further, the binding signal in experiment [10] is 10.7 upbm affinity estimate (log intensity, higher = more binding, comparable within an allelic series).
In the case of CGAGCCGC, the binding signal in experiment [1] was 8.16 upbm affinity estimate (log intensity, higher = more binding, comparable within an allelic series); in experiment [2] it was 8.17 upbm affinity estimate (log intensity, higher = more binding, comparable within an allelic series); in experiment [3], 8.15 upbm affinity estimate (log intensity, higher = more binding, comparable within an allelic series); in experiment [11], 7.74 upbm affinity estimate (log intensity, higher = more binding, comparable within an allelic series); in experiment [12] it was 9.49 upbm affinity estimate (log intensity, higher = more binding, comparable within an allelic series); in experiment [13] it was 7.82 upbm affinity estimate (log intensity, higher = more binding, comparable within an allelic series). Also, the binding signal is 7.81 upbm affinity estimate (log intensity, higher = more binding, comparable within an allelic series) in experiment [14]; 9.16 upbm affinity estimate (log intensity, higher = more binding, comparable within an allelic series) in [15]; 7.75 upbm affinity estimate (log intensity, higher = more binding, comparable within an allelic series) in experiment [16]; 7.79 upbm affinity estimate (log intensity, higher = more binding, comparable within an allelic series) in [17].
As to GCGGCCCC, the binding signal in experiment [1] was 8.15 upbm affinity estimate (log intensity, higher = more binding, comparable within an allelic series); in experiment [2] it was 8.27 upbm affinity estimate (log intensity, higher = more binding, comparable within an allelic series); in experiment [3] it was 8.25 upbm affinity estimate (log intensity, higher = more binding, comparable within an allelic series); in [7] it was 6.96 upbm affinity estimate (log intensity, higher = more binding, comparable within an allelic series); in experiment [8], 9.93 upbm affinity estimate (log intensity, higher = more binding, comparable within an allelic series); in experiment [9], 10.3 upbm affinity estimate (log intensity, higher = more binding, comparable within an allelic series). In experiment [10], the binding signal was 7.15 upbm affinity estimate (log intensity, higher = more binding, comparable within an allelic series).
With CCGCTGGC, the binding signal in [1] is 7.68 upbm affinity estimate (log intensity, higher = more binding, comparable within an allelic series); in [2], 7.51 upbm affinity estimate (log intensity, higher = more binding, comparable within an allelic series); in experiment [3], 7.74 upbm affinity estimate (log intensity, higher = more binding, comparable within an allelic series); in experiment [18] it was 8.89 upbm affinity estimate (log intensity, higher = more binding, comparable within an allelic series); in experiment [19], 6.67 upbm affinity estimate (log intensity, higher = more binding, comparable within an allelic series); in [20], 7.05 upbm affinity estimate (log intensity, higher = more binding, comparable within an allelic series). Besides, the binding signal in [21] was 6.73 upbm affinity estimate (log intensity, higher = more binding, comparable within an allelic series); in [22], 8.76 upbm affinity estimate (log intensity, higher = more binding, comparable within an allelic series).
Turning to GCCAGGCA, the binding signal in experiment [1] is 8.27 upbm affinity estimate (log intensity, higher = more binding, comparable within an allelic series); in [2], 8.55 upbm affinity estimate (log intensity, higher = more binding, comparable within an allelic series); in [3], 8.35 upbm affinity estimate (log intensity, higher = more binding, comparable within an allelic series).
For CCCGTCCG, the binding signal in experiment [1] is 7.93 upbm affinity estimate (log intensity, higher = more binding, comparable within an allelic series); in experiment [2], 7.94 upbm affinity estimate (log intensity, higher = more binding, comparable within an allelic series); in [3], 7.87 upbm affinity estimate (log intensity, higher = more binding, comparable within an allelic series); in experiment [11] it was 7.62 upbm affinity estimate (log intensity, higher = more binding, comparable within an allelic series); in experiment [13] it was 7.58 upbm affinity estimate (log intensity, higher = more binding, comparable within an allelic series); in experiment [14] it was 7.67 upbm affinity estimate (log intensity, higher = more binding, comparable within an allelic series). In addition, the binding signal was 7.65 upbm affinity estimate (log intensity, higher = more binding, comparable within an allelic series) in [16] and 7.6 upbm affinity estimate (log intensity, higher = more binding, comparable within an allelic series) in [17].
Turning to GGCGGCCC, the binding signal is 8.11 upbm affinity estimate (log intensity, higher = more binding, comparable within an allelic series) in experiment [1]; 8.22 upbm affinity estimate (log intensity, higher = more binding, comparable within an allelic series) in experiment [2]; 8.03 upbm affinity estimate (log intensity, higher = more binding, comparable within an allelic series) in [3]; 7.21 upbm affinity estimate (log intensity, higher = more binding, comparable within an allelic series) in [7]; 9.97 upbm affinity estimate (log intensity, higher = more binding, comparable within an allelic series) in experiment [8]; 10.3 upbm affinity estimate (log intensity, higher = more binding, comparable within an allelic series) in [9]. Besides, in experiment [10], the binding signal was 7.16 upbm affinity estimate (log intensity, higher = more binding, comparable within an allelic series).
Regarding CCTGGCTC, the binding signal in [1] is 8.01 upbm affinity estimate (log intensity, higher = more binding, comparable within an allelic series); in [2] it was 8.1 upbm affinity estimate (log intensity, higher = more binding, comparable within an allelic series); in [3] it was 8.06 upbm affinity estimate (log intensity, higher = more binding, comparable within an allelic series); in experiment [23], 9.46 upbm affinity estimate (log intensity, higher = more binding, comparable within an allelic series); in experiment [24] it was 9.51 upbm affinity estimate (log intensity, higher = more binding, comparable within an allelic series); in experiment [25] it was 9.47 upbm affinity estimate (log intensity, higher = more binding, comparable within an allelic series).

These data come from paper PMC11006913.
